High-throughput results (PubChem BioAssay)
An excerpt weighted towards active compounds, which were near 4.2% of everything screened.
MITF TRPM1 HTS: MITF TRPM1 promoter activation in melanoma cells. SK-MEL-5 TRPM1-promoter luciferase, 24 h; % of positive control, neutral wells = 0. activation, % at 12.5 µM. actives 0.75% (n = 300,000). AID 588334;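 active = mean activation of at least 80% with every replicate also reaching 80%; inconclusive = mean reaches 80% but some replicate falls short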
AHR activator: human AHR activation; P35869; AHR-responsive luciferase reporter cells, luminescence; activation, % at 5 µM; actives 2.5% (n = 320,000); AID 2796; in the data active = activation above about 47%
Target sequence (P35869 whole entry, looked up): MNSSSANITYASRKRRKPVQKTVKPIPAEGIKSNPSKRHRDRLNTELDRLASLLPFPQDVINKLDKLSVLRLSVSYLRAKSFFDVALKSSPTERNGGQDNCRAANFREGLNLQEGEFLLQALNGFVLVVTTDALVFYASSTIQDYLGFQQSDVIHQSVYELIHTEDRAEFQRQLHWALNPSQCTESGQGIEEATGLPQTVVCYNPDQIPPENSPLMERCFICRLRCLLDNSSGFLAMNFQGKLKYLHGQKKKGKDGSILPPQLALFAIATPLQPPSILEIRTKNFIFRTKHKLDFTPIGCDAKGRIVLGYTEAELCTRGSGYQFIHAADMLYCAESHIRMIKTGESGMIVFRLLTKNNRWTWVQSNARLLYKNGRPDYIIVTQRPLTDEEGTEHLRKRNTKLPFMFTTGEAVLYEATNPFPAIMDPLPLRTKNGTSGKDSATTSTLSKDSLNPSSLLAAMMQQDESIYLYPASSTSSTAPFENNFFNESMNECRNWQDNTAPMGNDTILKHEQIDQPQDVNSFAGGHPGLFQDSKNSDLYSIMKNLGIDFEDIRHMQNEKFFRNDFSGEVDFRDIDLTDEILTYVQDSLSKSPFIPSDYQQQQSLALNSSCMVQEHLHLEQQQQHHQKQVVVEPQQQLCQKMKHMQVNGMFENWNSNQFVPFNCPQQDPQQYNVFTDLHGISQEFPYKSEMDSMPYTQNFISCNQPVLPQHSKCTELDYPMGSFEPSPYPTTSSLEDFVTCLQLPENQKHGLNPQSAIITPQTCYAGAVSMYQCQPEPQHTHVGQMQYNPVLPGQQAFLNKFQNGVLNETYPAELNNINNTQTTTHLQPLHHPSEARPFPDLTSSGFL
Wnt act: Wnt/beta-catenin pathway activation; Wnt/beta-catenin reporter cell assay, activator, plate reader; activation, % at 9.35 µM; actives 1.2% (n = 300,000); AID 743398; in the data active = activation above about 30%, passing the limit was not always enough; inconclusive = no clear call, values can overlap the other calls
GAA850 FXN act: increases GAA850 frataxin promoter reporter activity; activation, % at 6 µM; actives 0.56% (n = 360,000); HEK293 lucGAA850 FXN promoter luciferase reporter, 24 h; percent of 10 µM SAHA response;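 active = activation above the average of all compounds screened plus 3 SD, cutoff fixed separately per campaign, cut at about 7.5% in these data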
esBAF inh: blocks esBAF chromatin remodeling in mouse ES cells | reporter increase, % at 12.5 µM | Bmi1-luciferase knock-in reporter, 24 h; 100% = twice the neutral-well signal | actives 2% (n = 350,000); in the data active = activation above about 40%; inconclusive = no clear call, values can overlap the other calls;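 also: a rise in the Bmi1 reporter signal indicates esBAF inhibition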
Of the large screens only hits and unclear results are named; the others gave an inactive call.

Cc1c(CCOC(=O)c2ccccc2)sc[n+]1CC(=O)c1ccc(Br)cc1	none (no result: Wnt act)
COCCn1c(SCC(=O)Nc2ccc(C(C)=O)cc2)nc2c([nH]c3ccccc32)c1=O	none
C[C@H]1CN([C@@H](C)CO)C(=O)c2cccc(NC(=O)C3CC3)c2O[C@@H]1CN(C)S(=O)(=O)c1cccs1	none (no result: MITF TRPM1 HTS, AHR activator, Wnt act, GAA850 FXN act)
O=C(OCc1ccccc1F)c1ccc2c(c1)-c1ccccc1C2=O	MITF TRPM1 HTS inconclusive, esBAF inh 44.2
C[C@@H]1CN([C@@H](C)CO)C(=O)c2cccc(NC(=O)C3CC3)c2O[C@H]1CN(C)S(=O)(=O)c1cn(C)cn1	none (no result: MITF TRPM1 HTS, AHR activator, Wnt act, GAA850 FXN act)
Cc1cccc(CCNC(=O)C2CCCN(c3cnccn3)C2)c1 (stereo not drawn)	AHR activator 73
C[C@@H]1CCCCO[C@H](CN(C)C(=O)Nc2ccc3c(c2)OCO3)[C@H](C)CN([C@@H](C)CO)C(=O)c2cc(NS(C)(=O)=O)ccc2O1	none (no result: MITF TRPM1 HTS, AHR activator, Wnt act, GAA850 FXN act)
CC=Cc1ccc2n(c1=O)C[C@H]1[C@H](CO)[C@@H](C(=O)NCC(F)(F)F)N(CC3CC3)[C@@H]21 (mixture of isomers)	none (no result: MITF TRPM1 HTS, AHR activator, Wnt act, GAA850 FXN act)
O=C(NCCc1ccccc1)c1cccc(NC(=O)C2CCC2)c1	esBAF inh 57 (no result: AHR activator)
COC(=O)C[C@@H]1C[C@@H]2c3cc(NC(=O)Cc4ccncc4)ccc3O[C@@H]2[C@H](CO)O1	none (no result: MITF TRPM1 HTS, AHR activator, Wnt act, GAA850 FXN act)
CSc1ccc(/C=N/n2c(C)cc(C)cc2=O)cc1	MITF TRPM1 HTS 86.5
CCOC(=O)c1c(C)[nH]c(N=Nc2cccc(OC)c2)c1C	MITF TRPM1 HTS 130, Wnt act 45, esBAF inh 66
Cc1oc2cc(O)ccc2c(=O)c1-c1cnn(-c2ccccc2)c1	none (no result: Wnt act)
O=[N+]([O-])c1ccc(O)c(Nc2ncnc3ccccc23)c1	none (no result: esBAF inh)
O=C(c1ccc(Cl)cc1)c1cnc(Nc2ccccc2Cl)s1	MITF TRPM1 HTS 99, esBAF inh 57 (no result: Wnt act)
CCOC(=O)c1c(C)[nH]c(C(=O)OCc2ccc(F)cc2)c1C	esBAF inh 49.2 (no result: AHR activator)
COc1ccc(NC(=O)c2cc3sccc3n2Cc2ccc(F)cc2)cc1OC	esBAF inh 65
Cc1ccc2c(C)c(C(=O)N(C)C(C)c3ccncn3)oc2c1C (stereo not drawn)	esBAF inh 51
CC(=O)C(Cc1ccc(Cl)nc1)Cc1ccc(Cl)nc1	none (no result: esBAF inh)
O=C(COc1ccccc1[N+](=O)[O-])Nc1ccc(Br)cc1	AHR activator 52.7, Wnt act 48.3 (no result: esBAF inh)
CCOc1ccc(NC(=O)CSC2=NCCN2)cc1	none (no result: esBAF inh)
Cc1ccc(SSc2cc(C)ccc2N)c(N)c1	AHR activator 58, esBAF inh inconclusive
CCNC(=O)[C@@H]1[C@@H](CO)[C@@H]2Cn3c(ccc(/C=C/c4ccccc4)c3=O)[C@H]1N2	none (no result: MITF TRPM1 HTS, AHR activator, Wnt act, GAA850 FXN act)
C[C@@H]1CN([C@H](C)CO)S(=O)(=O)c2ccc(-c3ccccc3)cc2O[C@@H]1CN(C)C(=O)Cc1ccccc1	none (no result: MITF TRPM1 HTS, AHR activator, Wnt act, GAA850 FXN act)
Cc1ccsc1C1Nc2ccccc2-c2nc3ccccc3n21 (stereo not drawn)	AHR activator 82 (no result: esBAF inh)
Cc1noc(C)c1NC(=O)Nc1ccc2c(c1)CC(=O)N([C@@H](C)CO)C[C@@H](C)[C@@H](CN(C)S(=O)(=O)c1ccc(F)cc1)O2	none (no result: MITF TRPM1 HTS, AHR activator, Wnt act, GAA850 FXN act)
C[C@H](CO)N1C[C@H](C)[C@H](CN(C)C(=O)Nc2cccc3ccccc23)Oc2c(NC(=O)Nc3ccc(F)cc3)cccc2C1=O	none (no result: MITF TRPM1 HTS, AHR activator, Wnt act, GAA850 FXN act)
CC(C)Oc1ccc(CNC(=O)Oc2ccccc2)cc1	MITF TRPM1 HTS 92 (no result: AHR activator)
CCOC(=O)Nc1ccc2c(c1)Cc1cc([N+](=O)[O-])ccc1-2	esBAF inh 74.6 (no result: AHR activator)
COCC#Cc1cnc2c(c1)C(=O)N([C@H](C)CO)C[C@H](C)[C@H](CN(C)C(=O)Cc1ccncc1)O2	none (no result: MITF TRPM1 HTS, AHR activator, Wnt act, GAA850 FXN act)
CCC(=O)Nc1ccc2c(c1)C(=O)N(C)[C@@H]1CC[C@@H](CC(=O)NCCOC)O[C@@H]1CO2	none (no result: MITF TRPM1 HTS, AHR activator, Wnt act, GAA850 FXN act)
COc1ccc(OC)c(-c2csc(NC(=O)COC(=O)C3CCC3)n2)c1	none
O=C(Nc1ncc(Cc2ccccc2Cl)s1)C1CCCO1 (stereo not drawn)	esBAF inh 71
O=C(Nc1ccccc1)Nc1ccc2c(c1)[C@@H]1C[C@H](CC(=O)N3CCOCC3)O[C@@H](CO)[C@@H]1O2	none (no result: MITF TRPM1 HTS, AHR activator, Wnt act, GAA850 FXN act)
Cc1nc2cc(-c3ccccc3)nn2c(N)c1-c1ccccc1	none
CN1C(c2ccc(F)cc2)=CS/C1=C(/C#N)c1nnc(N2CCOCC2)n1-c1ccccc1	none (no result: esBAF inh)
COc1cc2sc(NC(=O)c3ccco3)nc2cc1Cl	AHR activator 49, Wnt act inconclusive, esBAF inh 52
Cc1cc(C(=O)CSc2nncs2)c(C)n1-c1ccc2c(c1)OCO2	esBAF inh 80 (no result: Wnt act)
